Measured values: PubChem BioAssay AID1159580 (chemical genetic matrix, 2015)
Screen size: about 5,500 compounds; about 2,000 (36%) were called active. About 18% were inconclusive and are not listed. Rule as the data show it: active = normalized growth mostly below about 0.91 (no sharp cut-off); inconclusive = no clear call, values can overlap the other calls; inactive = mostly above about 0.92. The list shows a part of the results.

Experiment: chemical genetic growth profiling, strain panel (AID 1159580);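 also: tested at 20 µM; growth read once vehicle control cultures reached saturation at 30 °C; 1 = growth at the plate median or of vehicle wells; lower values mean less growth of the strain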
Conditions: growth OD
[1] = S. cerevisiae deletion strains, locus YDL101C, strain DUN1, stronger effect = lower value
[2] = S. cerevisiae deletion strains, locus YHR030C, strain SLT2, stronger effect = lower value
[3] = S. cerevisiae deletion strains, locus YJL095W, strain BCK1, stronger effect = lower value
[4] = S. cerevisiae deletion strains, locus YOR061W, strain CKA2, stronger effect = lower value

Measured: normalized growth

O=c1c(O)cccc2c(C3Oc4cc(O)cc(O)c4CC3O)cc(O)c(O)c12 (configuration not stated)
active: S. cerevisiae deletion strains, locus YBR229C, strain ROT2, stronger effect = lower value 0.409 | S. cerevisiae deletion strains, locus YCL029C, strain bik1, stronger effect = lower value 0.239 | S. cerevisiae deletion strains, locus YDL035C, strain GPR1, stronger effect = lower value 0.301 | S. cerevisiae deletion strains, locus YDL074C, strain BRE1, stronger effect = lower value 0.322 | [1] 0.219 | S. cerevisiae deletion strains, locus YDL134C, strain PPH21, stronger effect = lower value 0.314 | S. cerevisiae deletion strains, locus YDL185W, strain tfp1, stronger effect = lower value 0.195 | S. cerevisiae deletion strains, locus YDL192W, strain arf1, stronger effect = lower value 0.522 | S. cerevisiae deletion strains, locus YDR101C, strain arx1, stronger effect = lower value 0.295 | S. cerevisiae deletion strains, locus YDR162C, strain NBP2, stronger effect = lower value 0.137 | S. cerevisiae deletion strains, locus YDR318W, strain mcm21, stronger effect = lower value 0.696 | S. cerevisiae deletion strains, locus YDR388W, stronger effect = lower value 0.691 | S. cerevisiae deletion strains, locus YDR502C, strain sam2, stronger effect = lower value 0.287 | S. cerevisiae deletion strains, locus YER155C, strain BEM2, stronger effect = lower value 0.489 | S. cerevisiae deletion strains, locus YER167W, strain BCK2, stronger effect = lower value 0.682 | S. cerevisiae deletion strains, locus YGL078C, strain dbp3, stronger effect = lower value 0.139 | S. cerevisiae deletion strains, locus YGL086W, strain mad1, stronger effect = lower value 0.494 | S. cerevisiae deletion strains, locus YGL248W, strain PDE1, stronger effect = lower value 0.523 | S. cerevisiae deletion strains, locus YGR078C, strain PAC10, stronger effect = lower value 0.686 | S. cerevisiae deletion strains, locus YGR135W, strain pre9, stronger effect = lower value 0.504 | S. cerevisiae deletion strains, locus YGR252W, strain gcn5, stronger effect = lower value 0.54 | [2] 0.484 | S. cerevisiae deletion strains, locus YHR079C, strain IRE1 (second series), stronger effect = lower value 0.116 | S. cerevisiae deletion strains, locus YHR094C, strain hxt1, stronger effect = lower value 0.835 | S. cerevisiae deletion strains, locus YHR129C, strain ARP1, stronger effect = lower value 0.43 | S. cerevisiae deletion strains, locus YHR200W, strain rpn10, stronger effect = lower value 0.623 | S. cerevisiae deletion strains, locus YIL066C, strain RNR3, stronger effect = lower value 0.259 | S. cerevisiae deletion strains, locus YIL073C, strain SPO22, stronger effect = lower value 0.243 | S. cerevisiae deletion strains, locus YIL125W, strain kgd1, stronger effect = lower value 0.272 | S. cerevisiae deletion strains, locus YIR030C, strain dcg1, stronger effect = lower value 0.716 | [3] 0.0943 | S. cerevisiae deletion strains, locus YJL134W, strain LCB3, stronger effect = lower value 0.58 | S. cerevisiae deletion strains, locus YJL168C, strain set2, stronger effect = lower value 0.913 | S. cerevisiae deletion strains, locus YJL187C, strain SWE1 (second series), stronger effect = lower value 0.118 | S. cerevisiae deletion strains, locus YKL009W, strain mrt4, stronger effect = lower value 0.0997 | S. cerevisiae deletion strains, locus YKL068W, stronger effect = lower value 0.889 | S. cerevisiae deletion strains, locus YKL085W, strain MDH1 (second series), stronger effect = lower value 0.303 | S. cerevisiae deletion strains, locus YKL085W, strain MDH1, stronger effect = lower value 0.303 | S. cerevisiae deletion strains, locus YKR001C, strain vps1, stronger effect = lower value 0.523 | S. cerevisiae deletion strains, locus YLR039C, strain RIC1, stronger effect = lower value 0.251 | S. cerevisiae deletion strains, locus YLR058C, strain SHM2, stronger effect = lower value 0.143 | S. cerevisiae deletion strains, locus YLR102C, strain apc9, stronger effect = lower value 0.92 | S. cerevisiae deletion strains, locus YLR262C, strain YPT6, stronger effect = lower value 0.497 | S. cerevisiae deletion strains, locus YLR268W, strain sec22, stronger effect = lower value 0.201 | S. cerevisiae deletion strains, locus YLR330W, strain CHS5, stronger effect = lower value 0.565 | S. cerevisiae deletion strains, locus YLR342W, strain FKS1 (second series), stronger effect = lower value 0.321 | S. cerevisiae deletion strains, locus YLR371W, strain rom2, stronger effect = lower value 0.626 | S. cerevisiae deletion strains, locus YLR418C, strain cdc73, stronger effect = lower value 0.306 | S. cerevisiae deletion strains, locus YML016C, strain PPZ1, stronger effect = lower value 0.225 | S. cerevisiae deletion strains, locus YML032C, strain rad52, stronger effect = lower value 0.391 | S. cerevisiae deletion strains, locus YML124C, strain tub3, stronger effect = lower value 0.56 | S. cerevisiae deletion strains, locus YMR078C, strain ctf18, stronger effect = lower value 0.885 | S. cerevisiae deletion strains, locus YMR223W, strain ubp8, stronger effect = lower value 0.564 | S. cerevisiae deletion strains, locus YMR263W, strain SAP30, stronger effect = lower value 0.233 | S. cerevisiae deletion strains, locus YMR307W, strain GAS1, stronger effect = lower value 0.462 | S. cerevisiae deletion strains, locus YNL067W, strain RPL9B, stronger effect = lower value 0.386 | S. cerevisiae deletion strains, locus YNL128W, strain TEP1, stronger effect = lower value 0.136 | S. cerevisiae deletion strains, locus YNL153C, strain GIM3, stronger effect = lower value 0.266 | S. cerevisiae deletion strains, locus YNL233W, strain BNI4, stronger effect = lower value 0.453 | S. cerevisiae deletion strains, locus YNL250W, strain rad50, stronger effect = lower value 0.098 | S. cerevisiae deletion strains, locus YNL271C, strain bni1, stronger effect = lower value 0.53 | S. cerevisiae deletion strains, locus YNL298W, strain CLA4, stronger effect = lower value 0.824 | S. cerevisiae deletion strains, locus YNL307C, strain MCK1, stronger effect = lower value 0.832 | S. cerevisiae deletion strains, locus YNR052C, strain pop2, stronger effect = lower value 0.127 | S. cerevisiae deletion strains, locus YOL147C, strain pex11, stronger effect = lower value 0.287 | [4] 0.468 | S. cerevisiae deletion strains, locus YOR069W, strain VPS5, stronger effect = lower value 0.29 | S. cerevisiae deletion strains, locus YOR136W, strain idh2, stronger effect = lower value 0.67 | S. cerevisiae deletion strains, locus YOR144C, strain elg1, stronger effect = lower value 0.198 | S. cerevisiae deletion strains, locus YOR184W, strain ser1, stronger effect = lower value 0.357 | S. cerevisiae deletion strains, locus YOR316C, strain cot1, stronger effect = lower value 0.922 | S. cerevisiae deletion strains, locus YPL055C, strain LGE1, stronger effect = lower value 0.271 | S. cerevisiae deletion strains, locus YPL241C, strain CIN2, stronger effect = lower value 0.617 | S. cerevisiae deletion strains, locus YPR141C, strain kar3, stronger effect = lower value 0.17 | S. cerevisiae deletion strains, locus YPR163C, strain tif3, stronger effect = lower value 0.703 | S. cerevisiae deletion strains, locus YPR167C, strain met16, stronger effect = lower value 0.707 | S. cerevisiae deletion strains, strain wtn01, stronger effect = lower value 0.44 | S. cerevisiae strains, strain wild type, stronger effect = lower value 0.134
inactive: S. cerevisiae deletion strains, locus YBR021W, strain FUR4, stronger effect = lower value 0.966 | S. cerevisiae deletion strains, locus YER110C, stronger effect = lower value 0.963 | S. cerevisiae deletion strains, locus YOL012C, strain htz1 0.2 | S. cerevisiae deletion strains, locus YPR119W, strain clb2, stronger effect = lower value 0.946

O=C1OC(c2ccccc2)=C/C1=C/c1ccccc1
inactive: S. cerevisiae deletion strains, locus YAR019C, strain CDC15, stronger effect = lower value 0.952 | S. cerevisiae deletion strains, locus YBL105C, strain PKC1, stronger effect = lower value 0.953 | S. cerevisiae deletion strains, locus YBR135W, strain CKS1, stronger effect = lower value 0.942 | S. cerevisiae deletion strains, locus YBR136W, strain MEC1, stronger effect = lower value 0.953 | S. cerevisiae deletion strains, locus YBR160W, strain CDC28, stronger effect = lower value 0.943 | S. cerevisiae deletion strains, locus YDL017W, strain CDC7, stronger effect = lower value 0.95 | S. cerevisiae deletion strains, locus YDL028C, strain MPS1, stronger effect = lower value 0.923 | [1] 0.966 | S. cerevisiae deletion strains, locus YDL108W, strain KIN28, stronger effect = lower value 0.925 | S. cerevisiae deletion strains, locus YDL132W, strain cdc53, stronger effect = lower value 0.96 | S. cerevisiae deletion strains, locus YDR052C, strain DBF4, stronger effect = lower value 0.969 | S. cerevisiae deletion strains, locus YDR054C, strain cdc34, stronger effect = lower value 0.962 | S. cerevisiae deletion strains, locus YDR226W, strain ADK1, stronger effect = lower value 0.944 | S. cerevisiae deletion strains, locus YER123W, strain YCK3, stronger effect = lower value 0.869 | S. cerevisiae deletion strains, locus YER133W, strain GLC7, stronger effect = lower value 0.725 | S. cerevisiae deletion strains, locus YFL009W, strain cdc4, stronger effect = lower value 0.961 | S. cerevisiae deletion strains, locus YFL029C, strain CAK1, stronger effect = lower value 0.925 | S. cerevisiae deletion strains, locus YFR003C, strain YPI1, stronger effect = lower value 0.956 | S. cerevisiae deletion strains, locus YFR019W, strain FAB1, stronger effect = lower value 0.946 | S. cerevisiae deletion strains, locus YFR028C, strain CDC14, stronger effect = lower value 0.948 | S. cerevisiae deletion strains, locus YGR092W, strain DBF2, stronger effect = lower value 0.855 | S. cerevisiae deletion strains, locus YHR079C, strain IRE1, stronger effect = lower value 0.934 | S. cerevisiae deletion strains, locus YIL147C, strain SLN1, stronger effect = lower value 0.955 | [3] 0.669 | S. cerevisiae deletion strains, locus YJL128C, strain PBS2, stronger effect = lower value 1 | S. cerevisiae deletion strains, locus YJL157C, strain FAR1, stronger effect = lower value 0.761 | S. cerevisiae deletion strains, locus YJR016C, strain ILV3, stronger effect = lower value 0.954 | S. cerevisiae deletion strains, locus YJR066W, strain TOR1 (second series), stronger effect = lower value 0.861 | S. cerevisiae deletion strains, locus YKL048C, strain ELM1, stronger effect = lower value 0.889 | S. cerevisiae deletion strains, locus YKL101W, strain HSL1, stronger effect = lower value 0.797 | S. cerevisiae deletion strains, locus YKL193C, strain SDS22, stronger effect = lower value 0.948 | S. cerevisiae deletion strains, locus YLR133W, strain CKI1, stronger effect = lower value 0.843 | S. cerevisiae deletion strains, locus YML070W, strain DAK1, stronger effect = lower value 0.892 | S. cerevisiae deletion strains, locus YMR001C, strain CDC5, stronger effect = lower value 0.951 | S. cerevisiae deletion strains, locus YMR205C, strain PFK2 (second series), stronger effect = lower value 0.843 | S. cerevisiae deletion strains, locus YMR277W, strain FCP1, stronger effect = lower value 0.918 | S. cerevisiae deletion strains, locus YNL006W, strain LST8, stronger effect = lower value 0.956 | S. cerevisiae deletion strains, locus YNL020C, strain ARK1, stronger effect = lower value 0.9 | S. cerevisiae deletion strains, locus YNL161W, strain CBK1, stronger effect = lower value 0.945 | S. cerevisiae deletion strains, locus YNL207W, strain RIO2, stronger effect = lower value 0.951 | S. cerevisiae deletion strains, locus YNL222W, strain SSU72, stronger effect = lower value 0.932 | S. cerevisiae deletion strains, locus YNL307C, strain MCK1 (second series), stronger effect = lower value 0.95 | S. cerevisiae deletion strains, locus YOL078W, strain AVO1, stronger effect = lower value 0.954 | S. cerevisiae deletion strains, locus YOL136C, strain PFK27, stronger effect = lower value 0.914 | [4] 0.844 | S. cerevisiae deletion strains, locus YOR231W, strain MKK1, stronger effect = lower value 0.943 | S. cerevisiae deletion strains, locus YOR329C, strain SCD5, stronger effect = lower value 0.961 | S. cerevisiae deletion strains, locus YPL031C, strain PHO85, stronger effect = lower value 0.758 | S. cerevisiae deletion strains, locus YPL153C, strain RAD53, stronger effect = lower value 0.798 | S. cerevisiae deletion strains, locus YPL204W, strain HRR25, stronger effect = lower value 0.839 | S. cerevisiae deletion strains, locus YPL209C, strain IPL1, stronger effect = lower value 0.947 | S. cerevisiae deletion strains, locus YPR025C, strain CCL1, stronger effect = lower value 0.945 | S. cerevisiae deletion strains, locus YPR106W, strain ISR1, stronger effect = lower value 0.981 | S. cerevisiae deletion strains, locus YPR111W, strain DBF20, stronger effect = lower value 0.964 | S. cerevisiae deletion strains, strain NNK1, stronger effect = lower value 0.949 | S. cerevisiae deletion strains, strain TSCII, stronger effect = lower value 0.93
active: S. cerevisiae deletion strains, locus YDL214C, strain PRR2, stronger effect = lower value 0.604 | S. cerevisiae deletion strains, locus YDR477W, strain SNF1, stronger effect = lower value 0.635 | S. cerevisiae deletion strains, locus YGR040W, strain KSS1, stronger effect = lower value 0.674 | S. cerevisiae deletion strains, locus YGR052W, strain FMP48, stronger effect = lower value 0.353 | [2] 0.506 | S. cerevisiae deletion strains, locus YHR082C, strain KSP1, stronger effect = lower value 0.522 | S. cerevisiae deletion strains, locus YHR205W, strain SCH9, stronger effect = lower value 0.514 | S. cerevisiae deletion strains, locus YJR066W, strain TOR1, stronger effect = lower value 0.461 | S. cerevisiae deletion strains, locus YKL203C, strain TOR2, stronger effect = lower value 0.614 | S. cerevisiae deletion strains, locus YLR113W, strain HOG1, stronger effect = lower value 0.714 | S. cerevisiae deletion strains, locus YLR403W, strain SFP1, stronger effect = lower value 0.611 | S. cerevisiae deletion strains, locus YNL183C, strain NPR1, stronger effect = lower value 0.188 | S. cerevisiae deletion strains, locus YOR119C, strain RIO1, stronger effect = lower value 0.519 | S. cerevisiae deletion strains, locus YPL256C, strain CLN2, stronger effect = lower value 0.793
